{"source": "paper PMC5540273", "about": "(PLoS ONE, 2017);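 also: KINOMEscan kinase panel screen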"}
{"tested_on": "SNRK", "details": "concentration: 1 μM, replicates: in singlicate; n = 1", "units": {"%Inh": "%"}}
{"smiles": "COc1cc(Nc2nccc(N3CCC(NC(=O)Nc4cccc(C(C)=O)c4)C3)n2)cc(OC)c1OC", "note": "(stereo not shown) [GSK1379753]", "%Inh": 0}
{"smiles": "CN1CCN(CCCNc2nccc(-c3c(-c4ccc(F)cc4)nn4cc(C(F)(F)F)ccc34)n2)CC1", "note": "[GW621581]", "%Inh": 0}
{"smiles": "c1ccc(-c2cnc3nccnn23)cc1", "note": "[AH20685]", "%Inh": 0}
{"smiles": "Cc1ccc(C(=O)N2CC[C@@H](O)C2)cc1-n1c(C)cc(OCc2ccc(F)cc2F)c(Br)c1=O", "%Inh": 0}
{"smiles": "C[C@@H](Oc1cc(-n2cnc3cc(-c4ccnc(NCCS(C)(=O)=O)c4)ccc32)sc1C(N)=O)c1ccccc1Cl", "note": "[GSK907232]", "%Inh": 0}
{"smiles": "Cl.c1ccc(-c2ccc3c(Nc4ccc5[nH]ncc5c4)ccnc3c2)nc1", "note": "[GW440137]", "%Inh": 0}
{"smiles": "Oc1cc(Nc2ccnc3cc(I)ccc23)ccc1F", "note": "[GW552771]", "%Inh": 0}
{"smiles": "Nc1n[nH]c2cnc(-c3ccccc3)cc12", "note": "[SB-642124]", "%Inh": 0}
{"smiles": "COc1cc(Nc2nccc(N3CCC(NC(=O)c4cc5ccccc5s4)C3)n2)cc(OC)c1OC", "note": "(stereo not shown) [GSK1379760]", "%Inh": 0}
{"smiles": "C[C@@H]1CC[C@@H](C(=O)Nc2ccccc2)CN1c1cc(-c2ccc3c(N)n[nH]c3c2)nc(N)n1", "note": "[GSK2286062]", "%Inh": 0}
{"smiles": "Nc1ncc(-c2cccnc2)c2scc(-c3ccc4c(c3)CCN4C(=O)Cc3ccccc3)c12", "note": "[GSK683281]", "%Inh": 1}
{"smiles": "Cc1ccc(F)c(C(=O)Nc2cccc(-c3nn4ccccc4c3-c3ccnc(Nc4cccc(F)c4)n3)c2)c1F", "note": "[GSK361061]", "%Inh": 0}
{"smiles": "O=C(Nc1cccc(-c2nn3ncccc3c2-c2ccnc(Nc3ccccc3)n2)c1)c1c(F)cccc1F", "note": "[GSK198271]", "%Inh": 45}
{"smiles": "CC(C)c1nc(-c2cccc(NS(=O)(=O)c3c(F)cccc3F)c2F)c(-c2ccnc(Nc3ccc(N4CCOCC4)nc3)n2)s1", "note": "[GSK2008607]", "%Inh": 0}
{"smiles": "COc1cc(Nc2ncc3c(C)nc(-c4cc5ccccc5[nH]4)n3n2)cc(OC)c1OC", "note": "[GW869516]", "%Inh": 0}
{"smiles": "COCCOCCOc1cc2ncc3c4ccc(C#N)cc4[nH]c3c2cc1OC", "%Inh": 17}
{"smiles": "O=C(O)C(F)(F)F.O=C(O)C(F)(F)F.O=c1[nH]ccc2nc(N[C@@H]3CCCNC3)nc(Nc3ccc(S(=O)(=O)N4CCOCC4)cc3)c12", "note": "[GSK2177277]", "%Inh": 72}
{"smiles": "Cc1cccc(Nc2nc(N[C@H]3CCNC3)ncc2C(N)=O)c1.Cl", "note": "[GSK2197149]", "%Inh": 0}
{"smiles": "COc1cc(Nc2nccc(-c3c(-c4cccc(NC(=O)c5c(F)cccc5F)c4)nn4ncccc34)n2)cc(OC)c1OC", "note": "[GSK327238]", "%Inh": 0}
{"smiles": "O=C(Nc1n[nH]c2cc(-c3ccoc3)ccc12)C1CC1", "note": "[SB-738481]", "%Inh": 0}
{"smiles": "O=C(Nc1cccc(-c2nn3ccccc3c2-c2ccnc(Nc3cccc(C(F)(F)F)c3)n2)c1)c1c(F)cccc1F", "note": "[GSK292658]", "%Inh": 15}
{"smiles": "COC(=O)Nc1nc2ccc(Oc3ccc(NC(=O)Nc4cc(C(F)(F)F)ccc4F)cc3)cc2n1C.Cl", "note": "[GW692089]", "%Inh": 0}
{"smiles": "Fc1ccc(-c2ncn(C3CCNCC3)c2-c2ccnc(Oc3ccc(-c4ccccc4)cc3)n2)cc1", "note": "[SB-245391]", "%Inh": 23}
{"smiles": "COc1cc(Nc2nccc(-c3c(-c4cccc(NC(=O)c5c(F)cccc5F)c4)nn4ccccc34)n2)cc(OC)c1OC", "note": "[GSK323521]", "%Inh": 0}
{"smiles": "O=C(Nc1cccc(-c2nn3ccccc3c2-c2ccnc(Nc3cccc(F)c3)n2)c1)c1c(F)ccc(F)c1Cl", "note": "[GSK357952]", "%Inh": 17}
